One assay concerns the target T1, ETV3L (Homo sapiens, UniProt Q6ZN32 1-361).
T1 sequence: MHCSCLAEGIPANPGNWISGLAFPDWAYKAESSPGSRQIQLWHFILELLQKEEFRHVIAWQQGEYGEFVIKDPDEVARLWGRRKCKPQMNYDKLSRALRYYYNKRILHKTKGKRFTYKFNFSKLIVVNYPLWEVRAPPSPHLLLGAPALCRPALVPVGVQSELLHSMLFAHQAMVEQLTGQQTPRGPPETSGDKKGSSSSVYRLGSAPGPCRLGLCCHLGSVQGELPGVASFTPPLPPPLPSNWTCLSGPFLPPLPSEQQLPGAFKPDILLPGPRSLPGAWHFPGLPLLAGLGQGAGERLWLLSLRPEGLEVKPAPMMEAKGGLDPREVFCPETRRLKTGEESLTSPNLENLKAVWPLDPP
The assay is described as follows: DAPPL (digital affinity profiling via proximity ligation, sequencing); 10 mM Tris-HCl pH 7.5, 50 mM NaCl, 1 mM DTT, 4% glycerol, room temperature, 30 min; GST-TFs on glutathione beads, 16-mer random dsDNA library, 0.1% formaldehyde crosslink after washing; high values mean tight binding. The following applies: protein: recombinant; tags: N-terminal GST; dsDNA, one strand shown. An outline of the steps:
(§1)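 Sequencing on an Illumina NextSeq500 followed washing, crosslinking with 0.1% formaldehyde, proximity ligation (BsaI/T4 ligase, 1 h, 37 °C) and PCR amplification of pools that had been incubated for 30 min at room temperature with 200 nmole of a random double-stranded 16-mer DNA library in Tris/NaCl/DTT/glycerol buffer. Each pool held DNA-barcoded human transcription factors, expressed in yeast as GST fusions and captured on glutathione beads, plus a tag-only sample. Binding signal is a hexamer's read frequency for a factor divided by its frequency in the tag-only sample.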
CGCTCC: the binding signal is 1.4 fold enrichment (6-mer frequency, TF over GST control).
Still for that read-out and setting: next, GCTGTA: 1.02 fold enrichment (6-mer frequency, TF over GST control); TGCCTG: 1.28 fold enrichment (6-mer frequency, TF over GST control); CCGGCA: 1.47 fold enrichment (6-mer frequency, TF over GST control).
On the same count and under the same terms, the figure for ACCTTC is 1.75 fold enrichment (6-mer frequency, TF over GST control).
The same measure, in the same setting: next, TGATCC: 1.28 fold enrichment (6-mer frequency, TF over GST control); CCGACG: 1.23 fold enrichment (6-mer frequency, TF over GST control).
For TGCCTT, the binding signal was 1.52 fold enrichment (6-mer frequency, TF over GST control).
Consider AGATGA, for which the binding signal is 1.01 fold enrichment (6-mer frequency, TF over GST control).
On the same count and under the same terms, next, ACTTGG: 1.15 fold enrichment (6-mer frequency, TF over GST control); CCACGA: 1.09 fold enrichment (6-mer frequency, TF over GST control).
Still for that read-out and setting: the figure for ACTCCA is 1.11 fold enrichment (6-mer frequency, TF over GST control); for CAACCC it is 1.25 fold enrichment (6-mer frequency, TF over GST control).
Same read-out and setting: the figure for TCTACG is 1.4 fold enrichment (6-mer frequency, TF over GST control); for AATAGG it is 1.12 fold enrichment (6-mer frequency, TF over GST control).
For TCCATC, the binding signal was 1.31 fold enrichment (6-mer frequency, TF over GST control).
The same measure, in the same setting: next, ATTAAC: 1.31 fold enrichment (6-mer frequency, TF over GST control); CCCACT: 1.37 fold enrichment (6-mer frequency, TF over GST control).
On the same count and under the same terms, the figure for ACACAT is 1.23 fold enrichment (6-mer frequency, TF over GST control).
The same measure, in the same setting: the figure for ACGACA is 1.12 fold enrichment (6-mer frequency, TF over GST control).

The next assay deals with T2, ETS2 (Homo sapiens, UniProt P15036 1-469).
T2 sequence: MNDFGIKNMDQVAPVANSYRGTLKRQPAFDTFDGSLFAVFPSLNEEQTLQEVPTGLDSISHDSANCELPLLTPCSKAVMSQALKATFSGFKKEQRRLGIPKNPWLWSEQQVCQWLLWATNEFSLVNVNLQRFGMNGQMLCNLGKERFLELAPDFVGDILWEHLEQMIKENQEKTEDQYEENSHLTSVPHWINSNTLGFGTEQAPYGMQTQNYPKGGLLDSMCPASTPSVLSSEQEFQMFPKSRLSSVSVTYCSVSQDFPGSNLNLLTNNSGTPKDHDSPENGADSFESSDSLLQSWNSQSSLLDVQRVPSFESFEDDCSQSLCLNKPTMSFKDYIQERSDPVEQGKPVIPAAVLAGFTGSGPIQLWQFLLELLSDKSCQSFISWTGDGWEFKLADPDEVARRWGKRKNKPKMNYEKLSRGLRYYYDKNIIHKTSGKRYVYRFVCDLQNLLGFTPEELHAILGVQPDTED
The assay is described as above. The conditions noted are these: protein: recombinant; tags: N-terminal GST; dsDNA, one strand shown. An outline of the steps:
as §1
As to ATGATC, the binding signal was 1.16 fold enrichment (6-mer frequency, TF over GST control).
Still for that read-out and setting: the figure for ACACTG is 1.06 fold enrichment (6-mer frequency, TF over GST control).
The same measure, in the same setting: next, CCTGTG: 1.03 fold enrichment (6-mer frequency, TF over GST control); CTGGTC: 1.21 fold enrichment (6-mer frequency, TF over GST control); TTTATT: 1.21 fold enrichment (6-mer frequency, TF over GST control).
Consider TACAAA, for which the binding signal was 1.17 fold enrichment (6-mer frequency, TF over GST control).
Same read-out and setting: the figure for CCTGCA is 1.26 fold enrichment (6-mer frequency, TF over GST control); for ACTGCC it is 1.29 fold enrichment (6-mer frequency, TF over GST control).
Same read-out and setting: the figure for ATAATT is 1.31 fold enrichment (6-mer frequency, TF over GST control).
The same measure, in the same setting: the figure for CCTCGG is 1.23 fold enrichment (6-mer frequency, TF over GST control).
As to TTAATC, the binding signal was 1.29 fold enrichment (6-mer frequency, TF over GST control).
Consider CTGTTG, for which the binding signal is 1.21 fold enrichment (6-mer frequency, TF over GST control).
As for ACATAC, the binding signal is 1.21 fold enrichment (6-mer frequency, TF over GST control).
Take GTTCCG: the binding signal is 1.98 fold enrichment (6-mer frequency, TF over GST control).
Turning to ATTGCC, the binding signal is 1.25 fold enrichment (6-mer frequency, TF over GST control).
Same read-out and setting: next, CGTTCC: 1.48 fold enrichment (6-mer frequency, TF over GST control).
Still for that read-out and setting: the figure for GCTATG is 1.26 fold enrichment (6-mer frequency, TF over GST control); for GGATGT it is 1.72 fold enrichment (6-mer frequency, TF over GST control).
On the same count and under the same terms, next, TGTCTC: 1.26 fold enrichment (6-mer frequency, TF over GST control).
With CGCTCC, the binding signal was 1.39 fold enrichment (6-mer frequency, TF over GST control).
Turning to GCTGTA, the binding signal was 1.1 fold enrichment (6-mer frequency, TF over GST control).
Still for that read-out and setting: next, TGCCTG: 1.28 fold enrichment (6-mer frequency, TF over GST control); CCGGCA: 1.43 fold enrichment (6-mer frequency, TF over GST control).
On the same count and under the same terms, the figure for ACCTTC is 1.89 fold enrichment (6-mer frequency, TF over GST control).
Same read-out and setting: the figure for TGATCC is 1.25 fold enrichment (6-mer frequency, TF over GST control); for CCGACG it is 1.33 fold enrichment (6-mer frequency, TF over GST control).
Regarding TGCCTT, the binding signal was 1.38 fold enrichment (6-mer frequency, TF over GST control).
For the sequence AGATGA, the binding signal was 1.05 fold enrichment (6-mer frequency, TF over GST control).
On the same count and under the same terms, next, ACTTGG: 1.16 fold enrichment (6-mer frequency, TF over GST control); CCACGA: 1.08 fold enrichment (6-mer frequency, TF over GST control); ACTCCA: 1.28 fold enrichment (6-mer frequency, TF over GST control).
Turning to CAACCC, the binding signal is 1.28 fold enrichment (6-mer frequency, TF over GST control).
On the same count and under the same terms, next, TCTACG: 1.41 fold enrichment (6-mer frequency, TF over GST control); AATAGG: 1.16 fold enrichment (6-mer frequency, TF over GST control).
Same read-out and setting: the figure for TCCATC is 1.2 fold enrichment (6-mer frequency, TF over GST control).
Still for that read-out and setting: next, ATTAAC: 1.27 fold enrichment (6-mer frequency, TF over GST control); CCCACT: 1.32 fold enrichment (6-mer frequency, TF over GST control).
On to ACACAT, for which the binding signal is 1.27 fold enrichment (6-mer frequency, TF over GST control).
On the same count and under the same terms, the figure for ACGACA is 1.12 fold enrichment (6-mer frequency, TF over GST control).
